Eight compounds from PubChem BioAssay (NCI) can be followed below.

This is part of a sample that, as a whole, favours compounds with a hit. Of some 83,000 tested, about 20% had one in any assay.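 Results are percent growth after 48 hours of single-concentration exposure. 100 means growth as in untreated cells, lower positive values show inhibition; negative values down to -100 show cell death.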 A number with no mark means an inactive call. Active and inactive are the calls of the source. Rule for the calls: active = growth percent below 10; inactive = the rest.

Among the test systems are DU-145 prostate; K-562 leukemia; MALME-3M melanoma; MDA-MB-231 breast; RXF 393 renal; SF-268 CNS; SF-295 CNS; SF-539 CNS; UACC-257 melanoma; M14 melanoma; HCT-15 colon; HT29 colon; SNB-75 CNS; SNB-19 CNS; PC-3 prostate; SK-MEL-5 melanoma; UACC-62 melanoma; LOX IMVI melanoma; SK-MEL-28 melanoma; U251 CNS.
Common to all, as to experiment: NCI-60 one-dose screen, 48 h (100 = growth as untreated, 0 = no growth, -100 = all killed)
Conditions in all cases: 10 µM unless noted

On to `O=C(Nc1ncc(Cc2ccccc2)s1)c1ccc2c(c1)OCCCO2`, for which the growth with DU-145 prostate was 27.5%; in the experiment with K-562 leukemia, 9.28% (active); in the experiment with MALME-3M melanoma, 51%; with MDA-MB-231 breast, 44%; in the experiment with RXF 393 renal, -10% (active); in the experiment on SF-268 CNS, 60.4%. The growth is 15.2% in the experiment on SF-295 CNS; -9.3% (active) with SF-539 CNS; 41.4% in the experiment on UACC-257 melanoma; 3.29% (active) in the experiment on M14 melanoma; 21.5% with HCT-15 colon; 9.72% (active) with HT29 colon. Moreover, the growth in the experiment with SNB-75 CNS is 34.3%; in the experiment on SNB-19 CNS, 37.4%; in the experiment with PC-3 prostate, 27.7%; in the experiment with SK-MEL-5 melanoma, 8.06% (active); in the experiment with UACC-62 melanoma it was 29%; in the experiment with LOX IMVI melanoma, 29.9%. The growth in the experiment with SK-MEL-28 melanoma was 36.8%.
Regarding `Cc1ccc(-c2csc(NC(=O)c3ccccc3CN3C(=O)c4ccccc4C3=O)n2)cc1`, the growth with DU-145 prostate was 96.5%; with K-562 leukemia it was 100%; with MALME-3M melanoma, 93.7%; in the experiment on MDA-MB-231 breast, 93.2%; in the experiment with RXF 393 renal, 89.8%; in the experiment with SF-268 CNS it was 86.6%. Besides, the growth in the experiment with SF-295 CNS is 95.6%; in the experiment with SF-539 CNS it was 98.4%; in the experiment with UACC-257 melanoma, 92.4%; with M14 melanoma it was 106%; in the experiment on HCT-15 colon, 90.8%; in the experiment with HT29 colon, 97.1%. In addition, the growth in the experiment on SNB-75 CNS was 87.3%; with SNB-19 CNS, 91.8%; with PC-3 prostate it was 91.9%; in the experiment on SK-MEL-5 melanoma, 95.5%; with UACC-62 melanoma it was 76.6%; in the experiment with LOX IMVI melanoma, 99.3%. Moreover, the growth in the experiment with SK-MEL-28 melanoma is 99.9%.
For `Oc1c(CN2CCCC2)cc(CSCc2ccccc2)c2cccnc12`, the growth in the experiment on DU-145 prostate was 22.6%; in the experiment with K-562 leukemia, 11%; in the experiment on MALME-3M melanoma it was -2.43% (active); in the experiment on MDA-MB-231 breast it was 26.4%; with RXF 393 renal, 31.3%; in the experiment with SF-268 CNS, 11.9%. In addition, the growth with SF-295 CNS is 5.5% (active); in the experiment on SF-539 CNS it was -26.2% (active); in the experiment on UACC-257 melanoma it was -16.7% (active); in the experiment on M14 melanoma, -3.2% (active); in the experiment on HCT-15 colon, -39.3% (active); in the experiment with HT29 colon, 91%. In addition, the growth in the experiment with SNB-75 CNS is 24.6%; in the experiment on SNB-19 CNS it was 23.9%; in the experiment with PC-3 prostate it was 20.8%; with SK-MEL-5 melanoma, -26.3% (active); with UACC-62 melanoma, -19.5% (active); in the experiment with LOX IMVI melanoma, 2.24% (active). The growth in the experiment with SK-MEL-28 melanoma was 23.8%.
For the compound `CCNC(=O)Oc1ccc(/C(=C(/C)Cc2ccc(OC)cc2)c2ccc(OCCN3CCCCC3)cc2)cc1`, the growth in the experiment on DU-145 prostate is 83.5%; in the experiment on K-562 leukemia it was 0.352% (active); in the experiment with MALME-3M melanoma, 68.1%; with MDA-MB-231 breast it was 78.4%; in the experiment with RXF 393 renal it was 61.6%; in the experiment with SF-268 CNS, 70%. The growth in the experiment with SF-295 CNS was 82.6%; in the experiment with SF-539 CNS it was 82.9%; in the experiment with UACC-257 melanoma, 95.3%; with M14 melanoma, -14.2% (active); in the experiment on HCT-15 colon, 38.9%; with HT29 colon it was 1.16% (active). Also, the growth with SNB-75 CNS is 69%; with SNB-19 CNS it was 76%; in the experiment with U251 CNS, 47.5%; in the experiment on SK-MEL-5 melanoma, 46.2%; in the experiment on UACC-62 melanoma, 58.4%; in the experiment on LOX IMVI melanoma it was 60.9%. For the same compound, the growth in the experiment on SK-MEL-28 melanoma is 67.6%.
On to `CCOC(=O)c1nn(CC(O)c2ccccc2)c(NC(=O)Nc2cccc(F)c2)c1C` (stereo unspecified), for which the growth is 94.4% in the experiment with DU-145 prostate; 92.4% in the experiment on K-562 leukemia; 100% in the experiment on MALME-3M melanoma; 90% in the experiment with MDA-MB-231 breast; 107% in the experiment on RXF 393 renal; 95.4% in the experiment with SF-268 CNS. The growth was 92.2% in the experiment on SF-295 CNS; 102% with SF-539 CNS; 86.8% with UACC-257 melanoma; 103% in the experiment on M14 melanoma; 98% in the experiment on HCT-15 colon; 101% in the experiment on HT29 colon. For the same compound, the growth in the experiment on SNB-75 CNS is 108%; in the experiment on SNB-19 CNS it was 97.3%; with U251 CNS, 92%; in the experiment with SK-MEL-5 melanoma, 96.7%; in the experiment on UACC-62 melanoma it was 80.8%; with LOX IMVI melanoma it was 98.4%. In the experiment on SK-MEL-28 melanoma, the growth was 113%.
For `COC(=O)c1c2c(c(C)[n+]([O-])c1C)C(=O)C(NCc1cccc(Cl)c1)=CC2=O`, the growth with DU-145 prostate was 38.3%; in the experiment on K-562 leukemia it was 6.86% (active); in the experiment on MALME-3M melanoma, -96.2% (active); in the experiment with MDA-MB-231 breast it was 3.99% (active); in the experiment with RXF 393 renal, 34.3%; in the experiment with SF-268 CNS it was 16.2%. The growth is 42.5% in the experiment with SF-295 CNS; 4.07% (active) in the experiment on SF-539 CNS; -37.5% (active) with UACC-257 melanoma; 1.44% (active) in the experiment on M14 melanoma; 7.55% (active) in the experiment with HCT-15 colon; 5.87% (active) in the experiment with HT29 colon. Moreover, the growth with SNB-75 CNS is 127%; in the experiment on SNB-19 CNS it was 9.37% (active); in the experiment with PC-3 prostate, 4.17% (active); in the experiment on SK-MEL-5 melanoma, -77.7% (active); in the experiment on UACC-62 melanoma, -42.6% (active); with LOX IMVI melanoma, 11.7%. The growth in the experiment with SK-MEL-28 melanoma is 63%.
In the case of `Cn1ccc(=O)nc1`, the growth was 8.53% (active) in the experiment on DU-145 prostate; 91.9% in the experiment with K-562 leukemia; 111% in the experiment with MALME-3M melanoma; 91.9% with MDA-MB-231 breast; 92.6% in the experiment on RXF 393 renal; 86.1% in the experiment on SF-268 CNS. In addition, the growth is 82.9% with SF-295 CNS; 99.9% with SF-539 CNS; 88.3% in the experiment on UACC-257 melanoma; 102% with M14 melanoma; 24.1% with HCT-15 colon; 20.6% in the experiment on HT29 colon. Further, the growth in the experiment with SNB-75 CNS is 104%; in the experiment with SNB-19 CNS it was 84.6%; in the experiment with U251 CNS, 77.8%; with SK-MEL-5 melanoma, 99.3%; with UACC-62 melanoma, 74.8%; in the experiment on LOX IMVI melanoma, 76.8%. Moreover, the growth in the experiment with SK-MEL-28 melanoma was 109%.
Consider `COc1cc2c(c(OC)c1OC)C(=O)CC(c1cccc(NC(=O)c3ccc(C#N)cc3)c1)O2` (stereo unspecified), for which the growth with DU-145 prostate was 83.6%; in the experiment on K-562 leukemia it was 48.6%; with MALME-3M melanoma it was 83.7%; with MDA-MB-231 breast it was 79.9%; with RXF 393 renal, 97.3%; in the experiment on SF-268 CNS, 86.5%. The growth in the experiment with SF-295 CNS is 77.9%; with SF-539 CNS it was 92.7%; in the experiment with UACC-257 melanoma, 72.3%; in the experiment on M14 melanoma it was 64.4%; in the experiment with HCT-15 colon it was 75.7%; in the experiment on HT29 colon, 84.9%. The growth in the experiment with SNB-75 CNS was 74.9%; in the experiment on SNB-19 CNS, 92%; with PC-3 prostate, 53%; in the experiment on SK-MEL-5 melanoma, 43.2%; with UACC-62 melanoma, 33.9%; with LOX IMVI melanoma, 65.7%.
